Laboratory results taken from PubChem BioAssay (NCI).
The panel holds about 83,000 compounds, 20% with a hit somewhere; the sample as a whole holds those more often.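 96-well plates, one dose, 48 hours. Percent growth reported; active if below 10.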 Unmarked numbers belong to inactive results. Active and inactive are the calls of the source.

What was measured:
Assay in all cases: NCI-60 one-dose screen, 48 h (100 = growth as untreated, 0 = no growth, -100 = all killed)
Conditions in all cases: 10 µM
NCI-H23 lung = tested on: NCI-H23 lung
NCI-H226 lung = tested on: NCI-H226 lung
NCI-H322M lung = tested on: NCI-H322M lung
HOP-62 NSCLC = tested on: HOP-62 NSCLC
NCI-H460 lung = tested on: NCI-H460 lung
HOP-92 NSCLC = tested on: HOP-92 NSCLC
NCI-H522 lung = tested on: NCI-H522 lung
A549/ATCC NSCLC = tested on: A549/ATCC NSCLC
786-0 renal = tested on: 786-0 renal
COLO 205 colon = tested on: COLO 205 colon
DU-145 prostate = tested on: DU-145 prostate
MALME-3M melanoma = tested on: MALME-3M melanoma
MDA-MB-231 breast = tested on: MDA-MB-231 breast
RXF 393 renal = tested on: RXF 393 renal
SF-268 CNS = tested on: SF-268 CNS
SF-295 CNS = tested on: SF-295 CNS
SF-539 CNS = tested on: SF-539 CNS
UACC-257 melanoma = tested on: UACC-257 melanoma
M14 melanoma = tested on: M14 melanoma

Row | Compound | growth (NCI-H23 lung) | growth (NCI-H226 lung) | growth (NCI-H322M lung) | growth (HOP-62 NSCLC) | growth (NCI-H460 lung) | growth (HOP-92 NSCLC) | growth (NCI-H522 lung) | growth (A549/ATCC NSCLC) | growth (786-0 renal) | growth (COLO 205 colon) | growth (DU-145 prostate) | growth (MALME-3M melanoma) | growth (MDA-MB-231 breast) | growth (RXF 393 renal) | growth (SF-268 CNS) | growth (SF-295 CNS) | growth (SF-539 CNS) | growth (UACC-257 melanoma) | growth (M14 melanoma)
1 | CN(C)c1cccc2c(S(=O)(=O)Nc3cccc(-c4csc(NC(=O)CCCCCN5CCN(c6cc7c(cc6F)C(=O)N(C6CCC(=O)NC6=O)C7=O)CC5)n4)c3)cccc12 (configuration not stated) | 60.2% | 72.7% | 106% | 88.5% | 91.4% | 56.6% | 85.6% | 90.3% | 86.1% | 104% | 97.2% | 87.1% | 98% | 89.7% | 91.4% | 91.8% | 78.5% | 82% | 97.3%
2 | C=C[C@H]1[C@H](O[C@@H]2OC(CO)[C@@H](O)[C@H](O)C2OC(=O)c2c(O)cc(O)cc2-c2cccc(O)c2)OC=C2C(=O)OCC[C@H]21 (some centres not stated) | 96.5% | 98.8% | 93.8% | 93.6% | 107% | 132% | 106% | 95.3% | 105% | 107% | 105% | 92.6% | 96.1% | 104% | 101% | 96.2% | 104% | 90.8% | 101%
3 | CC1(C)CC[C@]23CC[C@]4(C)[C@H](CC[C@@H]5[C@@]6(C)CC[C@H](N)C(C)(C)[C@@H]6CC[C@]54C)[C@H]2[C@H]1OC3=O | -94.7% (active) | -90% (active) | -99.5% (active) | -77.2% (active) | -13.9% (active) | -65.5% (active) | -85.5% (active) | -88.9% (active) | -94.8% (active) | -69.5% (active) | -79.8% (active) | -95.9% (active) | -96.3% (active) | -95.6% (active) | -38.6% (active) | -94.5% (active) | -99.3% (active) | -90.8% (active) | -77.6% (active)
4 | Cc1cc(C)nc(SCC(=O)Nc2ccc(S(N)(=O)=O)cc2)n1 | 100% | 98.5% | 102% | 108% | 134% | 101% | 95.9% | 103% | 105% | 124% | 114% | 99.1% | 103% | 96% | 125% | 99.8% | 94.8% | 107% | 114%
5 | Cc1ccc(C(C)C)cc1NC(=O)c1ccccc1N(C)C | 82.4% | 99.3% | 82.7% | 97.1% | 102% | 73.8% | 78.3% | 82.2% | 81.7% | 105% | 97.4% | 88.3% | 91.1% | 85.2% | 95.8% | 83.8% | 96.9% | 86.5% | 93.9%
6 | Cc1ccc(C(=O)NCCCNc2nc(Nc3ccc(N4CCN(C)CC4)cc3)nc3ccsc23)cc1 | 53.4% | 68.7% | 64.3% | 73.7% | 49.2% | 27.1% | 73.2% | 54.5% | -11.6% (active) | 32.7% | 58.7% | -94.8% (active) | 44.4% | -53.1% (active) | 60.4% | 44.8% | -89.9% (active) | -17.7% (active) | -7.88% (active)
7 | C#CCNC(=O)[C@]12CCC(C)(C)C[C@H]1C1=CC[C@@H]3[C@@](C)(CCC#N)[C@H](C(=C)C)CC[C@@]3(C)[C@]1(C)CC2 | 58.2% | 76.5% | 77.1% | 68.5% | 66.9% | 26.4% | 64.5% | 40.1% | 74.6% | 68% | 91.4% | 75.9% | 39.6% | 66.8% | 86.2% | 38.2% | 83.4% | 54.4% | 76.3%
8 | CN1CCN(c2ccc(Nc3nc(NCCCNC(=O)c4ccccc4)c4sccc4n3)cc2)CC1 | 82.5% | 84.6% | 84.2% | 93.5% | 67.6% | 69.3% | 91.5% | 72.5% | 24.9% | 93.8% | 75.5% | 46.1% | 88.6% | 2.61% (active) | 77.6% | 85.9% | -89.5% (active) | 32.5% | 38.6%
